# Screening data (PubChem)
# Dyrk1A ADPGlo: rat Dyrk1A kinase inhibitors, primary screen, biochemical, single point, plate reader | inhibition, % at 12.5 µM | ADP-Glo luminescence, NFATc1 peptide | Dual specificity tyrosine-phosphorylation-regulated kinase 1A (Rattus norvegicus), Q63470 | 0.43% of 310,000 active; in the data active means inhibition above about 50%
# aDG glyco up: activators of alpha-DG glycosylation, primary screen, uHTS, Pro5-aDG cells, AlphaScreen. alpha-DG glycosylation AlphaScreen (IIH6); 0% Pro5, 100% B10-LARGE cell signal. activation, % at 10 µM. 0.22% of 360,000 active;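 active means activation of at least 8% versus controls, or a plate z-score of at least 8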;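 further: Pro5 are CHO cells carrying HIG-tagged alpha-DG that lacks glycosylation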
# NPR2 activator: human GC-B receptor activators, primary screen, HEK293 GC-B cells, cGMP TR-FRET, EC30 CNP. 0% at EC30 CNP, 100% saturating CNP. 0.11% of 370,000 active. activation, % at 10 µM. AID 1920062, 2024. Atrial natriuretic peptide receptor 2 (Homo sapiens), P20594;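 active means activation at 10 µM reaching about 35% in either raw or pattern-adjusted values, limit read from the data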
# HSF1 inhib: HSF1 inhibitors in luciferase reporter cells, primary screen, cell-based, NIH3T3, luminescence | 0.77% of 300,000 active | NIH3T3-HGL HSE-luciferase, MG132-induced, luminescence 8 h; stronger effect = lower value | AID 2098, 2009 | activity change, negative = inhibition, % at 7.5 µM (by protocol);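 active means more than half of replicate wells show activity change below -50%, luminescence cut by over half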;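 further: luciferase reports HSF-1 transcriptional activity via heat shock element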
# NPR1 activator: GC-A stimulated cGMP production enhancers – HEK293 GC-A cells, cGMP TR-FRET, EC30 ANP, primary screen; 0% at EC30 ANP, 100% saturating ANP; Atrial natriuretic peptide receptor 1 (Homo sapiens), P16066; activation, % at 10 µM; 0.14% of 370,000 active; in the data active means activation above about 40%
# HSF1 activator: HSF-1 activators, primary screen, NIH3T3-HGL cells, MG132 stress, luminescence, single point | NIH3T3-HGL HSF-1 luciferase reporter, 8 h; 100% = twice DMSO control signal | activation, % at 9 µM | 1.7% of 300,000 active;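 active means mean replicate activation of at least 50% with a set share of replicates each reaching 50%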
# Hits are given with their value; 0 = inactive; ? = inconclusive; - = no result given. Rows were chosen to be rich in hits. Some 2.5% of all compounds tested hit in one or more screens of this group.
SMILES,Dyrk1A ADPGlo,aDG glyco up,NPR2 activator,HSF1 inhib,NPR1 activator,HSF1 activator
CN(Cc1ccc(Cl)c(Cl)c1)C(=O)c1[nH]c(C(F)(F)F)nc1-c1ccccc1,-,0,0,-,0,-
COc1ccc(-c2cc(CS(=O)(=O)c3ccccc3)on2)cc1,0,0,0,0,0,64
CNc1ncc(C(=O)c2ccc(Br)cc2)s1,0,0,0,0,0,0
C=C(C)CN(CC)c1nc(N)c(C#N)c(CC#N)c1C#N,0,0,0,0,0,75
CN(c1ccccc1)c1nc(-n2ccnc2)nc(-n2ccnc2)n1,0,0,0,0,0,0
Cc1ccccc1OCC(=O)Nc1ccc([N+](=O)[O-])cc1,0,0,0,-70,0,0
COc1ccc2oc(=O)c(N3C(=O)c4ccccc4C3=O)cc2c1,0,0,0,-66,0,0
COc1ccc(C2C3=C(CCCC3=O)N(CC(=O)O)C3=C2C(=O)CCC3)cc1Br,-,0,0,-,0,-
COc1ccc(OCCNC(=O)CCCO)cc1,-,0,0,0,0,0
CCN(CC)c1ccc(NC(=S)NC(=O)c2ccco2)cc1,0,0,0,0,0,180
CC(C)Nc1nc2cccnc2s1,0,0,0,0,0,0
Cc1ccc2oc(=O)c(/C=C(\O)c3cccs3)nc2c1,-,0,0,0,0,118.8
COc1ccccc1N1CCN(C(CNS(=O)(=O)c2cccs2)c2cccnc2)CC1 (stereo unspecified),0,0,0,0,0,0
COC1CCCN(C(=O)c2ccc(OC3CCN(CCc4ccccc4)CC3)cc2)C1 (stereo unspecified),0,0,0,-74,0,0
Cc1cc(=O)n2[nH]c(N)c(N=Nc3ccccc3F)c2n1,0,0,0,0,0,0
CCn1c(=N)n(CC(=O)c2ccc(OC)cc2)c2ccccc21,0,0,0,0,0,0
COc1ccc(-c2cc(C(=O)Nc3ccccc3O)c3ccccc3n2)cc1OC,0,0,0,0,0,70.9
Cc1ccc(N(CC(=O)Nc2cc(C)ccc2C)S(C)(=O)=O)cc1,0,0,0,0,0,0
O=C(CN(Cc1ccco1)C(=O)CCC(=O)Nc1nccs1)NCc1ccccc1,0,0,0,0,0,0
CCN1CCCC1CN(Cc1cc2ccc(C)cc2[nH]c1=O)C(=S)Nc1cccc(OC)c1 (stereo unspecified),0,0,0,0,0,60
NC(=O)c1ccsc1NC(=O)COc1ccccc1,0,0,0,0,0,69
CCOC(=O)c1c(NC(=O)CSc2nc3ccccc3o2)sc(C)c1C,0,0,0,0,0,144.0
CC1CC/C(=C\c2ccc3c(c2)OCO3)C(=O)/C1=C/c1ccc2c(c1)OCO2 (stereo unspecified),0,0,0,0,0,87
Cc1ccc(NC(=O)C2CCCN(S(=O)(=O)c3c(C)noc3/C=C/N(C)C)C2)cc1F (stereo unspecified),0,0,0,-,0,-
CCOC(=O)c1csc(NC(=O)CN2CCOCC2)n1,0,0,0,0,0,0
SMILES,Dyrk1A ADPGlo,aDG glyco up,NPR2 activator,HSF1 inhib,NPR1 activator,HSF1 activator
S=C(NCc1ccccn1)Nc1ccccc1Cl,0,0,0,0,0,63
N#Cc1ccccc1COC(=O)c1ccc(Br)o1,0,0,0,0,0,0
COc1ccccc1N1CCN(C(CNS(=O)(=O)c2ccccc2)c2ccccc2)CC1 (stereo unspecified),0,0,0,0,0,57
O=c1c2ccccc2cnn1CCOc1cccc(Br)c1,0,0,0,0,0,94
C=CCc1ccc(OCC(O)CO)c(OC)c1 (stereo unspecified),0,0,0,0,0,71
Cc1ccc(N/C=C(/C#N)c2ccsc2)cc1,0,0,0,0,0,53
Clc1nc2c(-c3ccccc3)nnn2c2ccccc12,0,0,0,0,0,?
CCC(=O)Oc1ccc(C(=O)Nc2cccc(C(=O)NC(C)(C)C)c2)cc1,0,0,0,0,0,0
COC(=O)C1CCCCN1C(=O)c1cc(COc2cccc3cnccc23)on1 (stereo unspecified),0,0,0,0,0,0
O=C(c1ccc(F)cc1)c1cc2ccccc2o1,0,0,0,0,0,0
CCOc1ccc(CCNC(=O)CN(C)S(=O)(=O)c2ccc3c(c2)CCC(=O)N3)cc1OCC,0,0,0,-54,0,0
CC(Cc1ccccc1)C(=O)Nc1ccccc1 (stereo unspecified),0,0,0,-65,0,0
O=C(Nc1ccc(Cl)cc1C(=O)O)c1ccc2c(c1)C(=O)N(Cc1ccco1)C2=O,0,0,0,0,0,0
CCOc1cc(C(=O)OCC(=O)Nc2c(C)cccc2C)ccc1OCC(=O)N1CCOCC1,0,0,0,0,0,0
CS(=O)(=O)N(CC(=O)NCC1CCCO1)c1cc(Cl)c(Cl)cc1Cl (stereo unspecified),0,0,0,0,0,0
CCOc1cc2c(cc1OCC)C(c1ccc(OC)cc1)N(c1ccccc1)C(=O)C2 (stereo unspecified),0,0,0,-85,0,0
O=C(N/N=C/c1cccc([N+](=O)[O-])c1)c1cccc(Br)c1,0,0,0,0,0,0
CC1C(=O)N(Cc2cn(CCC3OCCO3)nn2)CCS(=O)(=O)N1Cc1ccc(-c2cccc(N(C)C)c2)cc1 (stereo unspecified),-,0,0,-,0,-
O=C(O)c1cc(NN=Nc2cccc([N+](=O)[O-])c2)cc([N+](=O)[O-])c1,0,0,0,0,0,0
COc1c(C)cc(C(=O)C2CCCN(Cc3cnc(N4CCOCC4)s3)C2)cc1C (stereo unspecified),-,0,0,0,0,0
Cc1cccc(C2NC(=O)c3ccccc3N2)c1 (stereo unspecified),0,0,0,-,0,-
O=C(O)CCCNC(=O)/C(=C\c1ccccc1F)NC(=O)c1ccccc1,0,0,0,0,0,0
C=CCOCCN(CCOCC=C)C1=NS(=O)(=O)c2ccccc21,0,0,0,-92,0,0
CCOC(=O)CC1CCCCN1C(=O)c1cc(COc2cccc3cnccc23)on1 (stereo unspecified),0,6.7,0,0,0,0
Cc1nc(-c2ccc(C(=O)Nc3cccc(Br)c3)cc2)cs1,0,0,0,0,0,55.9
O=C(CN1CC(=O)Oc2ccccc21)OCC(=O)c1ccccc1,-,0,0,0,0,?
COc1cc(C(F)(F)F)nc2ccc(C#CCOC(=O)Nc3ccccc3)cc12,0,0,0,0,0,0
Cc1ccc(C)c(S(=O)(=O)c2c(N)n(/N=C/c3ccco3)c3nc4ccccc4nc23)c1,0,0,0,0,0,52
